Measured values taken from the supplement of paper PMC9950053.
Where a name gives a salt, the structure may show the parent alone.

tested on: Danio rerio larvae (5 dpf); assay: habituation (activity change first vs second 5 min of 1-s interval sound, period 17) minus DMSO control (percentage points); higher = larger habituation measure than DMSO larvae; conditions: 10 µM; exposure time: 3 h pre-incubation + 3 h imaging
Method: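 Wild-type 5 dpf zebrafish larvae (n=48 per drug, 96-well plates, 28.5 °C) were exposed to Tocris FDA-approved library compounds at 10 µM (0.1% DMSO) for 3 h before and 3 h during imaging. Images were taken every 6 s during visual (moving coloured lines) and acoustic stimuli, and larvae were tracked with the DeepLabCut-based Z-LaP Tracker. Each behavioural measure is the treated-group mean minus the DMSO vehicle control mean (n=844), in percentage points. This mapping covers compounds with 4-character plate codes.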

| Compound | habituation |
| --- | --- |
| O=c1[nH]c2ccccc2n1C1CCN(CCCC(c2ccc(F)cc2)c2ccc(F)cc2)CC1 [Pimozide] | -10.2 |
| CN1C[C@H](C(=O)N[C@]2(C)O[C@@]3(O)[C@@H]4CCCN4C(=O)[C@H](Cc4ccccc4)N3C2=O)C[C@@H]2c3cccc4[nH]cc(c34)C[C@H]21 [Dihydroergotamine mesylate] | 2.38 |
| Cc1cccc([C@H](C)c2c[nH]cn2)c1C [Dexmedetomidine hydrochloride] | -10.4 |
| C=C1C[C@@H]2[C@H](CC[C@]3(C)C(=O)CC[C@@H]23)[C@@]2(C)C=CC(=O)C=C12 [Exemestane] | -2.71 |
| CC(O)(CS(=O)(=O)c1ccc(F)cc1)C(=O)Nc1ccc(C#N)c(C(F)(F)F)c1 (stereo unspecified) [Bicalutamide] | -6.13 |
| N[C@@H]1C[C@H]1c1ccccc1 [Tranylcypromine hydrochloride] | -2.8 |
| C=CCN1C[C@H](C(=O)N(CCCN(C)C)C(=O)NCC)C[C@@H]2c3cccc4[nH]cc(c34)C[C@H]21 [Cabergoline] | 5.7 |
| CC(C)C[C@H]1C(=O)N2CCC[C@H]2[C@]2(O)O[C@](NC(=O)[C@@H]3C=C4c5cccc6[nH]c(Br)c(c56)C[C@H]4N(C)C3)(C(C)C)C(=O)N12 [Bromocriptine mesylate] | -1.05 |
| CCN(C)C(=O)Oc1cccc([C@H](C)N(C)C)c1 [Rivastigmine tartrate] | 0.0925 |
| COc1cc2c(cc1OC)C1CC(=O)C(CC(C)C)CN1CC2 (stereo unspecified) [Tetrabenazine] | 0.576 |
| CC[C@@H](C(N)=O)N1CCCC1=O [Levetiracetam] | -2 |
